Test results as given in the antibiotic and cytotoxicity screens of Wong et al. (2023).
The campaign covered roughly 39,000 compounds. About 1,500 (3.8%) were called active. What follows is part of a selection rich in actives, with near analogues and random picks from the rest.

These molecules were tested on HSkMC (human skeletal muscle cells) (assay: cytotoxicity call (relative viability < 0.9)). Details: 10 µM.

Structure (SMILES)	cytotoxicity call
C[C@H]1CN([C@@H](C)CO)C(=O)c2cc(NC(=O)Nc3ccc(C(F)(F)F)cc3)ccc2O[C@H]1CN(C)Cc1ccc(Cl)c(Cl)c1	active
C[C@@H]1CCCCO[C@@H](CN(C)C(=O)Nc2cccc3ccccc23)[C@H](C)CN([C@H](C)CO)C(=O)c2cc(NC(=O)CCC(F)(F)F)ccc2O1	inactive
C[C@H](CO)N1C[C@H](C)[C@H](CN(C)Cc2ccc3c(c2)OCO3)OCCCC[C@H](C)Oc2ccc(NC(=O)Cc3ccccc3)cc2C1=O	inactive
Cn1cnc(CCNC(=O)C[C@@H]2CC[C@@H]3[C@H](COC[C@@H](O)CN3C(=O)C3CC3)O2)c1	inactive
C[C@@H]1CN([C@H](C)CO)C(=O)c2cc(NS(C)(=O)=O)ccc2O[C@@H]1CN(C)C(=O)NC1CCCCC1	inactive
CCCCCCO[C@H](C)c1c(c/2[nH]c1/C=C/1\N=C(/C=C/3\NC4=C(CC(=O)C4=C3C)C3=N/C(=C2)[C@@H](C)[C@@H]3CCC(=O)O)C(=C1C)CC)C	active
C[C@@H]1CN([C@H](C)CO)C(=O)Cc2cc(NC(=O)Nc3ccc(C(F)(F)F)cc3)ccc2O[C@@H]1CN(C)Cc1ccc(C(=O)O)cc1	inactive
O=C(C1=C[C@H](c2ccsc2)C[C@H](OCCCCO)O1)N1CCN(Cc2ccc3c(c2)OCO3)CC1	inactive
C[C@@H]1CN([C@@H](C)CO)C(=O)c2cc(NC(=O)c3ccccc3)ccc2O[C@@H](C)CCCCO[C@H]1CN(C)S(=O)(=O)c1cccs1	inactive
COc1ccc(S(=O)(=O)Nc2ccc3c(c2)CC(=O)N([C@@H](C)CO)C[C@@H](C)[C@@H](CN(C)S(=O)(=O)c2c(C)noc2C)O3)cc1	inactive
COc1ccc(NC(=O)N(C)C[C@@H]2OCCCC[C@@H](C)Oc3ccc(NS(=O)(=O)c4ccccc4)cc3C(=O)N([C@@H](C)CO)C[C@H]2C)cc1	inactive
C[C@@H]1CN([C@@H](C)CO)C(=O)CCCn2cc(nn2)CO[C@@H]1CN(C)S(=O)(=O)c1ccc2c(c1)OCCCO2	inactive
C[C@@H]1CCCCO[C@@H](CN(C)C(=O)CCC(F)(F)F)[C@H](C)CN([C@@H](C)CO)C(=O)c2cc(NS(=O)(=O)c3cccs3)ccc2O1	inactive
OC[C@@H]1CC[C@@H]2O[C@H](CCc3ccc(C#CCc4ccccc4)cc3)[C@H](n3cc(-c4ccccc4)nn3)C[C@@H]2O1	inactive
O=C(C[C@@H]1CC[C@H]2[C@@H](COC[C@@H](O)CN2S(=O)(=O)c2ccc(Oc3ccccc3)cc2)O1)NC1CCC1	inactive
CC(/C=C/C(=O)NO)=C\c1ccccc1OCc1cn(CCNC(=O)[C@@H](NS(=O)(=O)c2ccc(C)cc2)C(C)C)nn1	inactive
CO[C@@H]1CN(C)C(=O)c2cc(NC(=O)NC3CCCCC3)ccc2OC[C@H](C)N(CCc2ccccc2)C[C@H]1C	inactive
C[C@H](CO)N1C[C@H](C)[C@H](CN(C)Cc2ccc(Oc3ccccc3)cc2)Oc2ccc(NC(=O)Cc3cn(C)c4ccccc34)cc2CC1=O	inactive
COc1ccc2[nH]cc(CCNC(C)=O)c2c1	inactive
COc1ccc(S(=O)(=O)Nc2ccc3c(c2)C(=O)N([C@H](C)CO)C[C@H](C)[C@@H](CN(C)Cc2ccc(C(F)(F)F)cc2)OCCCC[C@H](C)O3)cc1	inactive
C[C@@H]1CCCCO[C@@H](CN(C)C(=O)C2CCCCC2)[C@H](C)CN([C@H](C)CO)C(=O)c2cc(NC(=O)Nc3ccc(C(F)(F)F)cc3)ccc2O1	inactive

Structure (SMILES)	cytotoxicity call
COc1ccc(CN(C)C[C@H]2OCCCC[C@H](C)Oc3ccc(NC(=O)Nc4cccc5ccccc45)cc3C(=O)N([C@H](C)CO)C[C@H]2C)cc1	active
C[C@H]1CN([C@@H](C)CO)C(=O)Cc2cc(NC(=O)Nc3ccc(C(F)(F)F)cc3)ccc2O[C@H]1CN(C)C(=O)Nc1ccccc1	active
C[C@H](CO)N1C[C@H](C)[C@@H](CN(C)C(=O)Nc2cccc3ccccc23)OCCCC[C@H](C)Oc2ccc(NS(=O)(=O)c3cccs3)cc2C1=O	active
C[C@@H]1CN([C@@H](C)CO)C(=O)c2cc(NS(=O)(=O)c3ccc(F)cc3)ccc2O[C@@H](C)CCCCO[C@H]1CN(C)C(=O)Nc1cccc2ccccc12	inactive
C[C@@H]1CN([C@H](C)CO)C(=O)c2cc(-c3ccc(C(=O)N(C)C)cc3)cnc2O[C@H]1CN(C)C(=O)c1ccncc1	inactive
C[C@H]1CN([C@@H](C)CO)C(=O)c2cccc(NC(=O)Nc3ccc4c(c3)OCO4)c2O[C@H]1CN(C)Cc1ccc(C(F)(F)F)cc1	inactive
C[C@H](CO)N1C[C@H](C)[C@@H](CN(C)Cc2ccncc2)Oc2c(NS(=O)(=O)c3ccccc3)cccc2C1=O	inactive
C[C@H]1CCCCO[C@@H](CN(C)Cc2ccc(C(=O)O)cc2)[C@@H](C)CN([C@@H](C)CO)C(=O)c2cc(NC(=O)c3ccccc3)ccc2O1	inactive
Clc1ccc(C(Cn2ccnc2)OCc2c(Cl)cccc2Cl)c(Cl)c1.O=[N+]([O-])O (configuration not stated)	inactive
C=CC[C@@H](CC(=O)N[C@H](CO)Cc1ccccc1)C(=O)NCCOC(=O)[C@H](CC=C)CC(=O)OC(C)(C)C	inactive
COc1ccc(S(=O)(=O)N(C)C[C@H]2Oc3ccc(NS(C)(=O)=O)cc3C(=O)N([C@H](C)CO)C[C@@H]2C)cc1	inactive
C[C@@H]1CN([C@@H](C)CO)C(=O)c2cc(NC(=O)Nc3ccc(C(F)(F)F)cc3)ccc2O[C@H]1CN(C)Cc1ccc2c(c1)OCO2	active
Nc1ccccc1S(N)(=O)=O	inactive
C[C@H]1CN([C@@H](C)CO)C(=O)c2cc(NC(=O)Nc3ccc(F)cc3)ccc2O[C@@H]1CN(C)Cc1ccc(-c2ccccc2)cc1	inactive
C[C@@H]1CN([C@H](C)CO)C(=O)Cc2cc(NS(=O)(=O)c3cn(C)cn3)ccc2O[C@H]1CN(C)CC1CC1	inactive
COCC#Cc1cnc2c(c1)C(=O)N([C@@H](C)CO)C[C@@H](C)[C@H](CN(C)C(C)=O)O2	inactive
C[C@@H]1CN([C@@H](C)CO)C(=O)c2cccc(NS(=O)(=O)c3ccc(F)cc3)c2O[C@H]1CN(C)S(=O)(=O)c1ccc(F)cc1	inactive
C[C@@H]1CCCCO[C@H](CN(C)S(C)(=O)=O)[C@@H](C)CN([C@H](C)CO)C(=O)c2cc(NS(=O)(=O)c3cccs3)ccc2O1	inactive
Cc1noc(C)c1S(=O)(=O)Nc1ccc2c(c1)C(=O)N([C@@H](C)CO)C[C@@H](C)[C@@H](CN(C)S(=O)(=O)c1cn(C)cn1)OCCCC[C@@H](C)O2	inactive
C[C@H](CO)N1C[C@H](C)[C@H](CN(C)C(=O)Nc2cccc3ccccc23)Oc2c(NC(=O)Nc3ccc(C(F)(F)F)cc3)cccc2C1=O	inactive
